Laboratory results reported in PubChem BioAssay (NCATS).
Inconclusive results are not listed. Values without a mark were called inactive. Active and inactive are the calls of the source. Calls follow the shape of the dose curve; as a rule, active = well fitted inhibition curve with a large enough effect; inconclusive = small, poorly fitted or top-dose-only effect; inactive = flat fitted curve, though single readings scatter.

test: P-glycoprotein substrates identified in KB-8-5-11 adenocarcinoma cell line, qHTS therapeutic library screen (AID 1346987); details: KB-8-5-11 (P-gp overexpressing) viability, CellTiter-Glo, 72 h; series mostly up to 44.5 µM; activity change, negative = cytotoxicity: at the top concentration; also: nearly all actives have a fitted effect of over 65% in size
Outline: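 Steps: plate 500 KB-8-5-11 cells/well in DMEM + 10% FCS (colchicine removed); pin compounds in dose-response; incubate 72 h, 37 degree C, 5% CO2; add CellTiter-Glo, 5 min; read luminescence.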
% is scaled to controls: 0 for no effect and ±100 for the full control effect; potency is read from the fitted curve at half-maximal effect.

| Compound | activity change, negative = cytotoxicity | Potency | outcome |
| --- | --- | --- | --- |
| CC(CCc1ccc(O)cc1)O[C@@H]1O[C@H](CO[C@H]2OC[C@](O)(CO)[C@H]2O)[C@@H](O)[C@H](O)[C@H]1O (stereo not given in full) | 0.451% [at 17.3 µM] |  |  |
| CC(=O)OC1CC(O)C(C)(C)C2CC(OC(C)=O)C3(C)C(CCC4(C)C(c5ccoc5)C(=O)C5OC543)C12C (stereo not given) | -12.7% [at 17.3 µM] |  |  |
| CC1=C2C[C@H]3[C@@H](CC=C4C[C@@H](O)CC[C@@]43C)[C@@H]2CC[C@]12O[C@@H]1C[C@H](C)CN[C@H]1[C@H]2C | -18.3% |  |  |
| CCc1[nH]c2ccc(OC)cc2c1CCN(C)C | -5.5% |  |  |
| CN(C(=O)Cc1ccccc1)C(CN1CCCC1)c1ccccc1 (stereo not given) | -10.6% |  |  |
| COC1C(O)C(OC2CCC3(C=O)C(CCC4C3CCC3(C)C(C5=CC(=O)OC5)CCC43O)C2)OC(C)C1OC1OC(CO)C(O)C(O)C1O (stereo not given) |  | 432 nM (active) |  |
| N#CC(OC1OC(COC2OC(CO)C(O)C(O)C2O)C(O)C(O)C1O)c1ccccc1 (stereo not given) |  |  | inactive [at 17.3 µM] |
| CC(C)[C@@H](CN1CC[C@@](C)(c2cccc(O)c2)[C@@H](C)C1)NC(=O)[C@H]1Cc2ccc(O)cc2CN1 | 9.89% |  |  |
| C=CCC1(C(C)CCC)C(=O)N=C(S)NC1=O (stereo not given) | -4.48% |  |  |
| C=CC(C)(O)CC/C=C(\C)C(=O)O[C@H]1[C@H](O)[C@@H](CO)O[C@@H](OC(=O)[C@]23CCC(C)(C)CC2C2=CCC4[C@@]5(C)CC[C@H](O[C@@H]6O[C@H](CO[C@@H]7OC[C@H](O)[C@H](O)[C@H]7O[C@@H]7OC[C@@H](O)[C@H](O)[C@H]7O)[C@@H](O)[C@H](O)[C@H]6O)C(C)(C)C5CC[C@@]4(C)[C@]2(C)CC3)[C@@H]1OC1OC(C)C(O[C@@H]2OC[C@@H](O)[C@H](O[C@@H]3OC[C@@H](O)[C@H](O)[C@H]3O)[C@H]2O)C(O)C1O (stereo not given in full) | 3.69% [at 9.29 µM] |  |  |
| COC1CC(OC2CCC3(C)C(CCC4C3CCC3(C)C(C5=CC(=O)OC5)C(OC(C)=O)CC43O)C2)OC(C)C1OC1OC(CO)C(O)C(O)C1O (stereo not given) |  | 685 nM (active) |  |
| CC12CCC3C(CCC4(O)CC(O)CCC34C=O)C1(O)CCC2C1=CC(=O)OC1 (stereo not given) |  | 651 nM (active) |  |
| COC(=O)[C@@]12C(=O)C(C)C(=O)[C@]1(C)C(C)=C[C@H]1[C@]3(C=O)CC[C@H](OC(C)=O)C(C)(C)[C@H]3CC[C@@]12C (stereo not given in full) | -4.84% [at 17.3 µM] |  |  |
| CC(=O)O[C@H]1C[C@@H](OC(C)=O)C(C)(C)C2C[C@@H](O)[C@]3(C)C(CC[C@@]4(C)[C@H](C5=CC(=O)OC5O)C[C@H]5O[C@]543)[C@]21C (stereo not given in full) |  |  | inactive [at 17.3 µM] |
| CN[C@H]1[C@H](O)[C@H](O[C@@H]2[C@@H](O)[C@H](O[C@H]3O[C@H]([C@H](C)O)[C@@H](O)[C@H](O)[C@H]3N)[C@@H](N)C[C@H]2N)OC[C@@]1(C)O |  |  | inactive |
| CO[C@@H]1[C@H](O)[C@@H](O[C@@H]2C[C@H]3CC[C@@H]4C(CC[C@]5(C)[C@@H](C6=CC(=O)OC6)CC[C@]45O)[C@@]3(C)[C@H](O)C2)O[C@H](C)[C@@H]1O[C@@H]1O[C@H](CO)[C@@H](O)[C@H](O)[C@H]1O (stereo not given in full) |  | 385 nM (active) |  |
| CC1C/C=C/C(O)C(O)CC/C=C/c2cc(O)cc(O)c2C(=O)O1 (stereo not given) | -10.9% |  |  |
| C/C=C(\C)C(=O)OC1CC2C(C)(C)OC(=O)CC(OC(C)=O)C2(C)C2CC(OC(=O)C(C)C)C3(C)C(c4ccoc4)CC4OC43C12C (stereo not given) | -2.47% [at 17.3 µM] |  |  |
| CC(C)=C1CC[C@]23CO[C@H](C2)[C@@](O)(C(=O)O)CCC13 (stereo not given in full) |  |  | inactive |
| C=C1[C@@H]2CC[C@@]3(C)[C@H](c4ccoc4)OC(=O)C[C@]13O[C@H]1CC(=O)C(C)(C)[C@H](C(OC(C)=O)C(=O)OC)[C@]12C (stereo not given in full) | 8.74% [at 17.3 µM] |  |  |
| N#C[C@@H](O[C@@H]1O[C@H](CO[C@@H]2O[C@H](CO)[C@@H](O)[C@H](O)[C@H]2O)[C@@H](O)[C@H](O)[C@H]1O)c1ccccc1 | -0.964% [at 17.3 µM] |  |  |
| C[C@]12CC[C@H]3[C@@H]([C@H](O)CC4=CC(=O)CC[C@@]43C)[C@@H]1CC[C@@H]2O | -6.77% |  |  |
| C/C(O)=C(\C#N)C(=O)Nc1cc(Br)ccc1Br |  |  | inactive |
| C[C@H]1O[C@@H](O[C@H]2C[C@@H](O)[C@]3(CO)C4C(CC[C@]3(O)C2)[C@@]2(O)CC[C@H](C3=CC(=O)OC3)[C@@]2(C)C[C@H]4O)[C@@H](O)[C@@H](O)[C@H]1O (stereo not given in full) |  | 432 nM (active) |  |
| COC1CC(O[C@H]2CC[C@]3(C=O)C4CC[C@]5(C)[C@@H](C6=CC(=O)OC6)CC[C@]5(O)[C@@H]4CC[C@]3(O)C2)OC(C)C1O[C@@H]1O[C@H](CO)[C@@H](O)[C@H](O)[C@H]1O (stereo not given in full) |  | 153 nM (active) |  |
